WT yeast gro inh – growth inhibition of WT strain, primary screen, mitochondrial fusion inhibitor project, WT and mutant strains, chemical genetic. inhibition, % at 10 µM. AID 1362, 2008. 190,000 tested, 2.1% active. mitochondrial fusion phenotypic screen; in the data active = inhibition above about 58%; tested in S. cerevisiae
ROMK mod – ROMK potassium channel modulators, primary screen, cell-based, thallium flux, MLSMR library. ATP-sensitive inward rectifier potassium channel 1 (Homo sapiens), P48048. Tet-inducible ROMK, thallium flux fluorescence; actives lie on both sides. B-score at 10 µM. 130,000 tested, 2% active;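 active = signal ratio slope over the read window, or its plate-corrected B-score, at least 3 SD from the plate mean, either direction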;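 also: B-score of the F/F0 ratio slope over 7 to 12 s after thallium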
Target sequence (P48048 whole entry, looked up): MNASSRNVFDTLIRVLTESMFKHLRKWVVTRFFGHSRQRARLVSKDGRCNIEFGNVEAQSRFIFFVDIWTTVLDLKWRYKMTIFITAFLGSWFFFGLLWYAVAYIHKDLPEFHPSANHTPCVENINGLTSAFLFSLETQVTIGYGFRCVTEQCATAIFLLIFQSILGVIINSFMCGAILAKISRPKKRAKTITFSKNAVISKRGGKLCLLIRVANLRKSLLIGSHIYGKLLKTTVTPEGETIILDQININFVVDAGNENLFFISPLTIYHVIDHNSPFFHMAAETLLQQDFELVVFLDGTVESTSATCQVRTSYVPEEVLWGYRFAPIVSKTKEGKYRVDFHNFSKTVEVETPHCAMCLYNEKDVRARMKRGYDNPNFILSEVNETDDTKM
PERK inhibitor – block of dimerizer-induced PERK translation repression, primary screen, PERK inhibitor project, CHO PERK-DD cells, SEAP luminescence, HTS | Eukaryotic translation initiation factor 2-alpha kinase 3 (Homo sapiens), Q9NZJ5 | CHO PERK-DD fusion, SEAP luminescence translation reporter | inhibition, % at 5.6 µM | 220,000 tested, 0.17% active;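 active = inhibition above the mean inhibition of all tested compounds plus 3 SD, set separately per screening campaign, cut at about 2.9% in these data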;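 also: PERK kinase domain activated by AP20187 dimerizer at 100 nM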
Arbovirus anti – antivirals against arbovirus infection, primary screen, cell-based, full library, 10K replicate subset; arbovirus infection cell-based antiviral screen; inhibition, % at 10 µM; 200,000 tested, 0.37% active; in the data active = inhibition above about 30%
Each line names hits and unclear results; the compound was inactive in the other large screens. The list is not random: actives were taken first. Their share in the collection is about 3.3%.

COc1cc2c(cc1NC(=O)c1cccc(Br)c1)CCCC2	WT yeast gro inh 72.5
Cc1csc(SCC(=O)Nc2ccc3c(c2)OCCO3)n1	none
Cn1c(/N=C/c2cccs2)nc2ccccc21	none
Cc1cccc(Nc2nc(N)c([N+](=O)[O-])c(N3CCN(C)CC3)n2)c1	none (no result: ROMK mod)
S=C(Nc1cccc(Cl)c1)Nc1cccc2cnccc12	WT yeast gro inh 70.1 (no result: ROMK mod)
CCOc1ccc(CSCCNC(=S)Nc2ccccc2)cc1	WT yeast gro inh 71.1 (no result: ROMK mod)
CCOC(=O)C1CCN(c2nc(-c3ccccc3)nc3c2oc2ccccc23)CC1	none
O=c1cnn([C@@H]2O[C@H](CO)[C@@H](O)[C@H]2O)c(=O)[nH]1	Arbovirus anti 78 (no result: ROMK mod)
CC(NC(=O)COc1ccccc1-c1ccccc1)c1ccccc1 (centres undefined)	WT yeast gro inh 71 (no result: ROMK mod)
O=C1c2ccccc2N2C(=O)c3ccccc3[C@H]2N1c1ccccc1	Arbovirus anti 30.1
Cc1c(C(=O)NCCSCc2cccc(C(F)(F)F)c2)cnn1-c1ccc(Cl)cc1	none (no result: WT yeast gro inh, ROMK mod, Arbovirus anti)
CCOC(=O)CSC1=C(C#N)C(c2ccc(C)cc2)C(C(=O)OC)C(=O)N1 (centres undefined)	none
COC(=O)c1c(C)[nH]c(C(=O)CSc2ncnc3sc(-c4ccccc4)cc23)c1C	none
O=C(CN1CCN(c2ccccn2)CC1)N1c2ccccc2Sc2ccc(C(F)(F)F)cc21	WT yeast gro inh 66 (no result: ROMK mod)
COc1ccc(C(=O)O)cc1NC(=S)NC(=O)c1ccc(-c2ccc(Cl)cc2)o1	Arbovirus anti 50.4
N=c1c2c(n(Cc3ccc(Br)cc3)c3c1CCC3)CCCC2	WT yeast gro inh 58
COC(=O)c1cc(COc2ccc3oc(C)c(C(=O)OC(C)C)c3c2)c(C)o1	none
CCOc1ccccc1NC(=O)c1ccc2nccnc2c1	none
CCOC(=O)C1CCN(c2nc3ccccc3nc2C(C#N)C(=O)NCCc2ccccc2)CC1 (centres undefined)	WT yeast gro inh 81.7
O/N=C/c1cc(Br)cc(Br)c1OCc1ccccc1	WT yeast gro inh 60
Cc1ccc(C(CC(=O)c2ccc(Cl)cc2)C(=O)O)cc1 (centres undefined)	none (no result: ROMK mod)
CCOc1ccc(NC(=O)Nc2cc(-c3ccccc3)sc2C(=O)OC)cc1	Arbovirus anti 34 (no result: ROMK mod)
CC1(C)N([O-])C(c2ccccc2)=C[N+](=O)C1(C)C	none (no result: ROMK mod)
COc1ccc(OC)c(NC(=O)c2cc(-c3ccc(C)cc3O)n[nH]2)c1	Arbovirus anti 30.8
Cc1ccc(NS(=O)(=O)c2ccc(C)c(NC(=O)COc3ccccc3)c2)c(C)c1	WT yeast gro inh 58.3
CCC1=NN2C(=N)/C(=C\c3cccn3-c3cccc(Cl)c3)C(=O)N=C2S1	WT yeast gro inh 62
C/C(=N\NC(=O)c1ccccc1)c1nc2ccccc2n1C	Arbovirus anti 41 (no result: ROMK mod)
COc1ccccc1C/C(N)=N/OC(=O)c1ccc(C)c([N+](=O)[O-])c1	none (no result: ROMK mod)
COc1ccc(NC(=O)CSc2ccc3c(c2)OCCO3)cc1OC	WT yeast gro inh 86 (no result: ROMK mod)
CCOC(=O)C1CCN(C(=O)Cc2ccc(C)cc2)CC1	none
Cc1cc(C)c(S(=O)(=O)Nc2ccc3c(c2)CCC3)c(C)c1	WT yeast gro inh 77
Cc1ccc(S(=O)(=O)Nc2nc3ccccc3nc2NCc2ccco2)cc1	none
Cc1ccc(CCc2nnc(SCC(=O)Nc3cc(Cl)ccc3Cl)n2-c2ccccc2)o1	WT yeast gro inh 61
CCC(=O)Nc1ccc2ccccc2c1	none
CSC(=S)N/N=C(\C)c1ccccc1	WT yeast gro inh 65, ROMK mod 10
O=C(c1ccccc1Cl)N1CCC(n2cccc2)CC1	none (no result: WT yeast gro inh, ROMK mod, Arbovirus anti)
O=C(NCc1ccco1)c1cccnc1-c1nc2ccccc2s1	WT yeast gro inh 63.8 (no result: ROMK mod)
CC(=O)Nc1ccc(/C(C)=N/Nc2nc(Nc3cccc4ccccc34)nc(N3CCOCC3)n2)cc1	none
O=C(Oc1ccc2ccccc2c1Cl)N1CCCC1	none (no result: ROMK mod)
C/C(=N\NC(=O)Cn1nc(C)cc1C)c1ccc([N+](=O)[O-])cc1	none (no result: WT yeast gro inh, ROMK mod, Arbovirus anti)
CCC(C(=O)Nc1cccc(C(=O)O)c1)c1ccccc1 (centres undefined)	none
CCC(NC(=O)Nc1cc(C)on1)(C(F)(F)F)C(F)(F)F	PERK inhibitor 3.2 (no result: WT yeast gro inh, ROMK mod, Arbovirus anti)
Cc1cccc(N(C)C(=S)Oc2ccc3ccccc3c2)c1	WT yeast gro inh 62.2 (no result: ROMK mod)
C=CCOC(=O)C1=C[C@@H](C2CCCCC2)C[C@@H](OCc2ccc(CO)cc2)O1	none (no result: ROMK mod)
CN1CC(c2ccccn2)C2(SC(=S)N(Cc3ccccc3)C2=O)C12C(=O)Nc1ccccc12 (centres undefined)	none (no result: ROMK mod)
COc1cc(C2Nc3ccccc3C(=O)N2c2ccccc2OC)ccc1O (centres undefined)	none
C=CCc1cc(/C=N/NC(=O)CSc2nnc(CCCc3ccc(OC)cc3)o2)cc(OC)c1O	none
